Screening data from PubChem.
Coupling enz = counter-screen for Giardia aldolase inhibitors: coupling enzyme system. coupling enzyme system counterscreen, AmpLite Red fluorescence. activity change, negative = inhibition, % at 58.2 µM, hits read low. 290,000 tested, 0.67% active. AID 2472; in the data active = activity change below about -30%
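Counterscreen lacking aldolase: glyceraldehyde-3-phosphate coupling-enzyme reagent preincubated 10 min at RT with compound (at 57.5 uM final), then substrate/coupling system with AmpLite Red added; fluorescence read at 525/598 nm after 20 min RT.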
ELG1 repair inh = inhibitors of ELG1-dependent DNA repair in HEK293T cells | HEK293T ELG1-luciferase reporter, luminescence, 16 h; DNA damage induced by 5-fluorouridine | Potency, µM (series often up to 46.1 µM), for the others: at the highest dose activity change, negative = inhibition, most hits filed as inhibitors | 330,000 tested, 2.3% active; also: potency is read from the fitted curve at half-maximal effect; nearly all actives have a fitted effect of over 55% in size
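In this reporter screen, reduction of luminescence relative to DMSO vehicle indicated activity. Compounds and 5-fluorouridine were added together to 2,000 cells per well, incubated for 16 hr at 37 °C, then developed with ONE-Glo.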
Giardia kill = kills Giardia lamblia; 340,000 tested, 0.15% active; activity change, % at 7.66 µM, hits read low; Giardia lamblia trophozoite viability; AID 540267; in the data active = activity change below about -80%; inconclusive = between about -30% and that limit;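 also: parasites exposed to compound for two days anaerobically before the ATP read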
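ATP-content bioluminescence gauges trophozoite survival. Cells (100/well) receive compound and incubate anaerobically for 48 hrs at 37 deg C; detection reagent follows for 15-30 min at room temperature.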
Sfp inh = blocks B. subtilis Sfp PPTase activity | Potency, µM, inactives show largest response in the series, negative = inhibition, most hits filed as inhibitors | 310,000 tested, 3.5% active | Q9F4F7 | Biochemical Sfp PPTase activity, qHTS;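 also: the enzyme is Sfp with the accession as filed and its product quenches rhodamine fluorescence; potency is read from the fitted curve at half-maximal effect; 0% = enzyme reaction without inhibitor and -100% = no enzyme wells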
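Reaction rates are the 30-min fluorescence difference (ex 525, em 598 nm) in wells containing 15 nM Sfp, 5 uM rhodamine-CoA and 12.5 uM BHQ-2-YbbR at pH 7.6 with 10 mM MgCl2.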
Numbers without * were called inactive. Sampled rows, rich in hits. Any-hit rate of the full collection: about 5.5%. Unless noted, calls follow the shape of the dose curve; as a rule, active = well fitted curve in the direction sought with a large enough effect; inconclusive = small, poorly fitted or top-dose-only effect, or another doubt; inactive = no such curve, though single readings can be large; an effect the other way counts as inactive or inconclusive. Unless noted, % is scaled to controls: 0 for no effect and ±100 for the full control effect.

How did Cc1csc(NC(=O)CSc2nc3sc(C)c(C)c3c(=O)[nH]2)n1 do in these assays?
Coupling enz: 4; ELG1 repair inh: inconclusive; Giardia kill: 0; Sfp inh: 20µM*

How did CN(C)C(=O)c1cc(C(=O)c2c(F)cccc2F)c[nH]1 do in these assays?
Coupling enz: 0; ELG1 repair inh: inconclusive; Giardia kill: 3; Sfp inh: 2%

Results for Cc1ccc(NC(=O)CN2C(=O)S/C(=C\c3cccn3-c3cccc(C(=O)O)c3)C2=O)c(C)c1 ?
Coupling enz: 5; ELG1 repair inh: 4%; Giardia kill: -16; Sfp inh: 50µM*

What do the screens show for `COc1cccc(Cn2c(=O)c(-c3cn(C)c4ccccc34)nc3cnc(OC)nc32)c1`?
Coupling enz: 0; Sfp inh: 5%

What do the screens show for `O=C(Nc1cccc([N+](=O)[O-])c1)NC1CCCCCCC1`?
ELG1 repair inh: inconclusive; Giardia kill: -4; Sfp inh: 15%

How did COC(CNC(=O)c1ccc2nc(-c3cccs3)c(-c3cccs3)nc2c1)OC do in these assays?
Coupling enz: 0; ELG1 repair inh: inconclusive; Giardia kill: -12; Sfp inh: 6%

What do the screens show for `O=C(/C=C/c1ccc(S(=O)(=O)N2CCOCC2)cc1)N1CCN(c2ccccc2)CC1`?
Coupling enz: 2; ELG1 repair inh: inconclusive; Giardia kill: 17; Sfp inh: 18%

What do the screens show for `Cn1c(=O)cnc2cnc(Nc3ccccc3)nc21`?
Coupling enz: -2; Sfp inh: -13%

How did Cc1oc(C)c2c(=O)ccc3c(c12)OC(N)=C(C#N)C3c1ccccc1Cl (stereo not given) do in these assays?
Coupling enz: -27; ELG1 repair inh: inconclusive; Giardia kill: -4; Sfp inh: 50µM*

What do the screens show for `O=c1c(-c2ccccc2)coc2cc(O)cc(O)c12`?
Coupling enz: -35*; Sfp inh: -104%

What do the screens show for `COCCn1c(SCC(=O)/C=C2\N(C)c3ccccc3C2(C)C)nnc1-c1ccncc1`?
Coupling enz: 0; ELG1 repair inh: 21µM*; Giardia kill: 39; Sfp inh: 22%

What do the screens show for `C/C=C/Cn1c(Br)nc2c1c(=O)n(C)c(=O)n2C`?
Coupling enz: -2; ELG1 repair inh: 0%; Giardia kill: 3; Sfp inh: 7%

How did S=c1cn[nH]c2ccccc12 do in these assays?
Giardia kill: 16

Results for COCCn1c(C)cc(C(=O)CSc2n[nH]c(N)n2)c1C ?
Coupling enz: 0; ELG1 repair inh: inconclusive; Giardia kill: -8; Sfp inh: 25µM*

How did CCN(c1ccccc1)S(=O)(=O)c1nnc(NC(=O)C(C)(C)C)s1 do in these assays?
Coupling enz: -1; ELG1 repair inh: 7.3µM*; Giardia kill: -11; Sfp inh: 20%

How did CC(C)(C)C(=O)CSc1ncccn1 do in these assays?
Coupling enz: 0; ELG1 repair inh: -12%; Giardia kill: -13; Sfp inh: 45µM*

How did CCn1c(SCC(=O)Nc2nc(-c3ccc(C)cc3)cs2)nnc1-c1ccccc1O do in these assays?
Coupling enz: -7; ELG1 repair inh: 16µM*; Giardia kill: -9; Sfp inh: 9%

What do the screens show for `O=C(NCCc1ccccc1O)c1cc2c(cc1[N+](=O)[O-])OCO2`?
Giardia kill: 13

What do the screens show for `CCOC(=O)c1cc(C#N)c(SC)nc1C`?
Coupling enz: -2; ELG1 repair inh: 14%; Giardia kill: -25; Sfp inh: 17%

Results for CCOC(=O)C1=C(C)NC(=S)NC1c1ccc(-c2ccc(Cl)cc2)o1 (stereo not given) ?
Coupling enz: 3; ELG1 repair inh: inconclusive; Giardia kill: 2; Sfp inh: 14µM*

Results for CCOCCN1CCN(c2c3c(nc4cc(-c5ccc(F)cc5)nn24)CCC3)CC1 ?
Coupling enz: 2; ELG1 repair inh: inconclusive; Giardia kill: 28; Sfp inh: -7%

What do the screens show for `O=C(NNc1ccccc1)C(=O)NNS(=O)(=O)c1ccc(CCCl)cc1`?
Coupling enz: 8; ELG1 repair inh: 6.5µM*; Giardia kill: 4; Sfp inh: 31%

How did O=C(CCS(=O)(=O)c1ccc(Cl)cc1)Nc1nc(-c2ccncc2)cs1 do in these assays?
Coupling enz: 0; ELG1 repair inh: 7.3µM*; Giardia kill: -12; Sfp inh: 12%

Results for CC1(C)Cc2c(sc3ncnc(NN)c23)CO1 ?
Coupling enz: -2; ELG1 repair inh: inconclusive; Giardia kill: -1; Sfp inh: 40µM*

Results for S=C(NCc1ccccc1)Nc1ccc2ccccc2c1 ?
ELG1 repair inh: inconclusive; Giardia kill: 0; Sfp inh: 4%

Results for COc1ccccc1Cn1[nH]nnc1=S ?
Coupling enz: 2; ELG1 repair inh: -6%; Giardia kill: 15; Sfp inh: 40µM*

How did O=c1c2cnn(-c3ccccc3)c2nc(-c2cccs2)n1-c1cccc(Cl)c1 do in these assays?
Coupling enz: 1; ELG1 repair inh: 15µM*; Giardia kill: -13; Sfp inh: inconclusive

Results for CN(C)S(=O)(=O)c1ccc(NC(=S)NC(=O)c2cccs2)cc1 ?
Coupling enz: 2; ELG1 repair inh: 7%; Giardia kill: -12; Sfp inh: 32µM*

How did CCOC(=O)N/N=C1/C[C@@H](O)[C@@H](O)[C@@H]2[C@@H]3C(=O)N([C@@H](C)c4ccccc4)C(=O)[C@H]3CC[C@H]12 do in these assays?
Coupling enz: 1; Sfp inh: 10%

How did COC(=O)C1=C(C)NC(=S)NC1c1ccc(-c2cccc(Cl)c2)o1 (stereo not given) do in these assays?
Coupling enz: 4; ELG1 repair inh: inconclusive; Giardia kill: 8; Sfp inh: 7.1µM*

What do the screens show for `CC(C(=O)Nc1ccc(C(=O)O)c(O)c1)N1C(=O)/C(=C\c2ccco2)SC1=S` (stereo not given)?
ELG1 repair inh: -6%; Giardia kill: -5; Sfp inh: 50µM*

Results for CN1C(=O)C(O)(C2CCCCCC2=O)c2ccccc21 (stereo not given) ?
Coupling enz: -2; ELG1 repair inh: 0%; Giardia kill: 44; Sfp inh: 7%

How did NC(=O)c1sc(=S)n(-c2ccc(Br)cc2)c1N do in these assays?
Coupling enz: 0; ELG1 repair inh: 9%; Giardia kill: 1; Sfp inh: -13%

What do the screens show for `Cc1nc2ccccc2c(=O)n1/N=C/c1ccccc1`?
Coupling enz: 3; ELG1 repair inh: inconclusive; Giardia kill: 2; Sfp inh: 7%

Results for CCC(=O)Nc1sc2c(c1C#N)CC(C)(C)NC2(C)C ?
Coupling enz: 1; ELG1 repair inh: 1%; Giardia kill: 0; Sfp inh: 12%

Results for CCn1nc(-c2ccccc2C)nc2c(=O)n(C)c(=O)nc1-2 ?
Giardia kill: -93*
